This excerpt belongs to a sample that is enriched for hits.
ALOX12 inh: Primary qHTS assay for inhibitors of human arachidonate 12S-lipoxygenase (ALOX12): Round 2; 580,000 tested, 1.1% active; Potency, µM (highest dose often 108 µM), for inactives: top-dose activity change, negative = inhibition, usual class: inhibitors; purified 12hLO, xylenol orange hydroperoxide absorbance; also: potency is read from the fitted curve at half-maximal effect
Target sequence (P18054 whole entry, looked up): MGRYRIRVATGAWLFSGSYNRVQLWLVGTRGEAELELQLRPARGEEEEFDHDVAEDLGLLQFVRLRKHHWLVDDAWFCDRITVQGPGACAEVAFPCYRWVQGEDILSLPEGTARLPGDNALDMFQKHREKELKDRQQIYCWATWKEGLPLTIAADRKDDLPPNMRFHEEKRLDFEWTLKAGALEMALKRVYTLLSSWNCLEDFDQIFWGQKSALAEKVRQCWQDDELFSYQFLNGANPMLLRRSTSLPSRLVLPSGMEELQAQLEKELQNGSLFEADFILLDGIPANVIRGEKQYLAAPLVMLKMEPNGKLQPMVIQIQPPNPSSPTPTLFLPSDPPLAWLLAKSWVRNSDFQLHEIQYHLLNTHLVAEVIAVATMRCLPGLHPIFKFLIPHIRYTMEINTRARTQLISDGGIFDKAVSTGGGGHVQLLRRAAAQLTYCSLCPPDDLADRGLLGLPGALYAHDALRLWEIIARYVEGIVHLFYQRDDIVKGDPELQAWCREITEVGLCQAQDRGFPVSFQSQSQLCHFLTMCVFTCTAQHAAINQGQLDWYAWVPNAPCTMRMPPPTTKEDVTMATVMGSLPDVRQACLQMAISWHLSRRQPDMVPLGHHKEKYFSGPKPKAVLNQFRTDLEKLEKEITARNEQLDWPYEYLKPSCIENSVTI
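Purified human 12hLO at 150 nM in 25 mM Hepes, 0.01% Triton X-100, pH 7.0, preincubated 15 min at room temperature with compound. Reaction started with 40 uM arachidonic acid, 30 min at room temperature. Hydroperoxide measured by Fe-xylenol orange, 573/405 nm absorbance ratio.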
TDP1 cell noCPT: qHTS for Inhibitors of human tyrosyl-DNA phosphodiesterase 1 (TDP1): qHTS in cells in absence of CPT; 420,000 tested, 15% active; Potency, µM (doses to about 46.2 µM), inactives show top-dose activity change, negative = growth inhibition, actives largely listed as inhibitors; AID 686978, 2013; DT40 Tdp1-/- hTDP1 cells, no CPT, ATP luminescence, 48 h; also: potency is read from the fitted curve at half-maximal effect; nearly all actives have a fitted effect of over 55% in size
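Luminescent ATP content (CellTiter-Glo) served as the growth readout. Knockout chicken DT40 cells expressing human TDP1 were exposed to compounds without camptothecin for a minimum 48 hr at 37 °C.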
DT40 TDP1 CPT: qHTS for Inhibitors of human tyrosyl-DNA phosphodiesterase 1 (TDP1): qHTS in cells in presence of CPT. 420,000 tested, 12% active. Potency, µM (highest dose often 46.2 µM), for the others: at the top dose activity change, negative = growth inhibition, usual class: inhibitors. chicken DT40 Tdp1-/-;hTDP1 cells + 20 nM CPT, ATP luminescence, 48 h; also: potency is read from the fitted curve at half-maximal effect; nearly all actives have a fitted effect of over 55% in size
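Chicken DT40 Tdp1-/- cells complemented with human TDP1, 400 cells/well, exposed to compounds plus 20 nM camptothecin for at least 48 h at 37 C; viability read as ATP content by CellTiter-Glo luminescence.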
IL1B secr inh: qHTS for Inhibitors of Inflammasome Signaling: IL-1-beta AlphaLISA Primary Screen | activity change, % at 57.5 µM | THP-1 LPS/ATP IL-1B secretion, AlphaLISA, 16 h; hits give low values | 360,000 tested, 4.7% active; in the data active = activity change below about -50%; inconclusive = mostly about -30% to -49%
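Secreted IL-1B measured by AlphaLISA bead assay after 16 h compound exposure of THP-1 cells; compounds (final up to 57.5 uM) added 1 h before LPS (250 ng/mL) and ATP (1.25 mM) stimulation; lower signal means less secretion.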
HT1080NT lethal: qHTS for induction of synthetic lethality in tumor cells producing 2HG: qHTS for the HT-1080-NT fibrosarcoma cell line; HT-1080-NT fibrosarcoma viability, CellTiter-Glo ATP luminescence, 48 h; Potency, µM (titrated, usually from 46.1 µM), for the others: at the highest dose activity, negative = less viability, actives largely listed as cytotoxic; 360,000 tested, 1.6% active;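 also: NT is the 2HG producing partner of a matched IDH1 knockdown line; potency is read from the fitted curve at half-maximal effect; 0% = DMSO-treated cells and -100% = media-only wells without cells; nearly all actives have a fitted effect of over 55% in size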
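Read-out is CellTiter-Glo luminescence after 10 minutes at room temperature, following 48 hours' compound treatment of HT-1080-NT cells (750 cells/well, RPMI, 5% FBS, 37 degrees C).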
HT1080 IDH1KD tx: qHTS for induction of synthetic lethality in tumor cells producing 2HG: qHTS for the HT-1080-IDH1KD cell line. HT-1080 IDH1 knockdown viability, ATP luminescence, 48 h. Potency, µM (series often up to 46.1 µM), inactives show at the top dose activity, negative = toxicity, actives largely listed as cytotoxic. 360,000 tested, 2% active;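 also: potency is read from the fitted curve at half-maximal effect; 0% = DMSO wells and -100% = cell-free medium wells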
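In this qHTS, HT-1080 cells depleted of IDH1 are exposed for 48 h at 37 °C to compound titrations. Toxicity is scored from CellTiter-Glo luminescence, with DMSO as full viability and medium alone as none.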
The depositor's hits bear a star; i = inactive; ? = inconclusive; · = not tested or not shown; [ ] = another dose, or the depositor's remark. Unless noted, calls follow the shape of the dose curve; as a rule, active = well fitted curve in the direction sought with a large enough effect; inconclusive = small, poorly fitted or top-dose-only effect, or another doubt; inactive = no such curve, though single readings can be large; an effect the other way counts as inactive or inconclusive. Unless noted, % is scaled to controls: 0 for no effect and ±100 for the full control effect.

SMILES | ALOX12 inh | TDP1 cell noCPT | DT40 TDP1 CPT | IL1B secr inh | HT1080NT lethal | HT1080 IDH1KD tx
Cc1c(Cl)cccc1NC(=S)NN | 1% | ? | ? | -6 | -2% | 3%
CSc1nsc(SC)c1C(=O)N1CCN(S(=O)(=O)c2ccc(C)cc2)C1C (stereo not drawn) | 5% | 23µM* | ? | 13 | -3% | 1%
O=C(COC(=O)c1ccccc1OCc1ccccc1)Nc1ccc(F)cc1 | -6% | · | · | · | · | ·
COc1ccc(CCNC(=O)C(C(C)C)N2Cc3ccccc3C2=O)c(OC)c1OC (stereo not drawn) | 37% | · | · | · | · | ·
Cc1cc(N/N=C/c2ccc(O)c(C)c2O)nc(-c2ccccc2O)n1 | -9% | 9.2µM* | 13µM* | -98* | ? | ?
CCOc1ccc2[nH]c3c(N4CCc5ccccc5C4)ncnc3c2c1 | ? | 16µM* | 15µM* | · | 18µM* | 10µM*
O=C(CN1CCN(S(=O)(=O)c2ccc(F)cc2)CC1)Nc1ccc(F)cc1F | 2% | ? | -10% | 3 | 10% | 9%
COC(=O)[C@@]12C[C@@H](CC(=O)N3CCCCC3)C(=O)N(CCc3ccc(OC)c(OC)c3)C1=CCC(C)(C)C2 | 0% | ? | ? | -8 | 6% | 5%
CCN(CC)C(=O)CSc1nnc2nnc3cc(OC)ccc3n12 | ? | -4% | -3% | 12 | 13µM* | ?
CCN(CC)CCCNc1oc(-c2cccc(Cl)c2)nc1C#N | -12% | 23µM* | ? | -9 | -2%[9.24 µM] | ?
Cc1cc(C)cc(C(=O)NC(CC(N)=O)c2ccc(N3CCN(c4ccccc4)CC3)c([N+](=O)[O-])c2)c1 (stereo not drawn) | 10% | -21% | ? | -7 | 4% | -3%
Cc1ccc(-c2cc(C(=O)N3CCC(Cc4nncn4C(C)C)CC3)c3ccccc3n2)cc1C | 18% | · | · | · | · | ·
O=S1(=O)c2c(F)cccc2OC(COc2ccccc2)CN1CCc1ccc(F)cc1 (stereo not drawn) | -4% | 16µM* | ? | -20 | 3% | 6%
COc1ccc(C(=O)N[C@H](C(=O)Nc2nc3c(s2)CCCC3)C(C)C)cc1 | ? | 23µM* | ? | -25 | -2% | 1%
C=CCNC(=O)NC(=O)COC(=O)c1ccccc1Sc1ccc(C(F)(F)F)cc1[N+](=O)[O-] | -13% | -53% | ? | 17 | ? | ?
Cc1ccc(N(C)C(=O)Cn2ncc3c([nH]c4ccccc43)c2=O)cc1C | -23% | ? | 12µM* | · | · | ·
Fc1ccc(C2=NC(c3cccc(C(F)(F)F)c3)=Nc3ccccc3N2)cc1 | 1% | 18µM* | ? | · | · | ·
O=C(NCCCN1CCCCCC1)c1ccc(CC2CCN(C(=O)C3CC3)CC2)cc1 | 67% | · | · | · | · | ·
COc1ccc(CN(C(=O)c2cc3ccccc3s2)C2CC2)cc1 | -5% | · | · | · | · | ·
Cc1sc(NC(=O)C2CCCCC2)c(C#N)c1-c1ccccc1 | ? | -24% | -4% | 22 | 12% | 4%
Cc1ccccc1NC(=O)c1ccc2ccccc2n1 | -11% | · | · | · | · | ·
CS(=O)(=O)c1ccc(-c2ccc3c(c2)CC(CNC(=O)C2(N4CCOCC4)CCCCC2)O3)cc1 (stereo not drawn) | 14% | 16µM* | -13%[9.04 µM] | · | · | ·
CCOC(=O)C1CCCN(C(=O)c2ccc3nc(-c4cccc(OC)c4)oc3c2)C1 (stereo not drawn) | 500% | 2.9µM* | 3.3µM* | 4 | ? | 6.5µM*
COc1ccc(C(=O)NCc2n[nH]c(=O)c3ccccc23)cc1OC | 23% | · | · | · | · | ·
CCOC(=O)N1CCN(C(=O)c2cc(OC)c(OC)c(OC)c2)CC1 | 0% | 10% | -3% | 0 | -1% | -1%
SMILES | ALOX12 inh | TDP1 cell noCPT | DT40 TDP1 CPT | IL1B secr inh | HT1080NT lethal | HT1080 IDH1KD tx
O=C(c1ccc2c(c1)N(Cc1cccc(Cl)c1)C(=O)c1ccccc1S2(=O)=O)N1CCCCC1 | ? | ? | 16µM* | · | · | ·
CCc1ccc(NC(=O)CSc2nccn2-c2cccc(C)c2C)cc1 | -3% | 21µM* | 23µM* | · | · | ·
COc1ccc(C(=O)CCN2CCN(c3ccc(OC)cc3)CC2)cc1 | 12% | 2.1µM* | 2.1µM* | -101* | ? | ?
O=C(NCc1ccc2c(c1)OCO2)c1ccccc1Cl | 0% | 3% | -3% | -68* | -3% | -2%
CCOCCn1ccc2c(OCC(=O)Nc3cc(OC)ccc3OC)cccc2c1=O | -7% | 9.2µM* | ? | -11 | -4% | -1%
COCCN1CCC(CN(CC2CCCO2)C(=O)c2cc(Cl)cn2C)CC1 (stereo not drawn) | 79% | · | · | · | · | ·
N=C(N)SCP(=O)(c1ccccc1)c1ccccc1 | 11% | 18µM* | 21µM* | -85* | -13% | -14%
O=C1C(CN2CCCC2)CCCC1CN1CCCC1 (stereo not drawn) | -3% | 0.52µM* | 0.52µM* | -8 | 7% | ?
COc1cccc(NC(=O)CN(C)C(=O)c2cc(S(=O)(=O)N3CCCCC3)ccc2Cl)c1 | ? | ? | ? | 7 | 0% | 4%
COc1cccc(/C=N/N2C(=O)CSC2=S)c1O | 35µM* | ? | ? | -7 | -1% | 7%
O=C(NC1CCCCCC1)c1ccc(Cn2ccn3nc4c(c3c2=O)CCCC4)cc1 | 15% | · | · | · | · | ·
Cc1ccc(C)c(-n2nnc(C(=O)Nc3ccc(Br)cc3)c2C)c1 | -18% | 5.2µM* | 10µM* | · | · | ·
CCOC(=O)Oc1ccc2c(=O)c(Oc3ccc(CC)cc3)c(C(F)(F)F)oc2c1 | 2% | · | · | · | · | ·
Cc1nnc([C@@H]2CC(F)(F)CN2C(=O)COc2ccccc2)o1 | 5% | · | · | · | · | ·
Cc1ccc(-c2csc3nc(C)n(N)c(=O)c23)o1 | 0% | -23% | -5% | 12 | -3% | 1%
COc1ccccc1N1CCN(C(=O)COCC(=O)NCc2ccccc2)CC1 | -5% | · | · | · | · | ·
Cc1ccccc1C(=O)NC1CCCCC1 | -67% | · | · | · | · | ·
Cc1ccc(N2Cc3c(ncnc3N3CCC(O)CC3)CN(C)C2=O)cc1 | -15% | · | · | · | · | ·

Screening data: PubChem, National Center for Advancing Translational Sciences (NCATS)
